Results from article PMC4336329 (PLoS ONE, 2015).
The whole screen tested about 310,000 compounds, of which about 14,000 (4.5%) showed an effect of 50% or more. The effect is printed as a negative number. The full list was thinned out, with strong results kept by preference.

biological target: human ether-à-go-go-related gene (hERG) potassium channel (human, UniProt Q12809); test: primary screen, population patch clamp on CHO cells stably expressing hERG; higher = less effect of the substance
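Note: peak tail current of the secondary pulse compared with the same well before compound.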

Sequence of human ether-à-go-go-related gene (hERG) potassium channel (Q12809 whole entry, looked up): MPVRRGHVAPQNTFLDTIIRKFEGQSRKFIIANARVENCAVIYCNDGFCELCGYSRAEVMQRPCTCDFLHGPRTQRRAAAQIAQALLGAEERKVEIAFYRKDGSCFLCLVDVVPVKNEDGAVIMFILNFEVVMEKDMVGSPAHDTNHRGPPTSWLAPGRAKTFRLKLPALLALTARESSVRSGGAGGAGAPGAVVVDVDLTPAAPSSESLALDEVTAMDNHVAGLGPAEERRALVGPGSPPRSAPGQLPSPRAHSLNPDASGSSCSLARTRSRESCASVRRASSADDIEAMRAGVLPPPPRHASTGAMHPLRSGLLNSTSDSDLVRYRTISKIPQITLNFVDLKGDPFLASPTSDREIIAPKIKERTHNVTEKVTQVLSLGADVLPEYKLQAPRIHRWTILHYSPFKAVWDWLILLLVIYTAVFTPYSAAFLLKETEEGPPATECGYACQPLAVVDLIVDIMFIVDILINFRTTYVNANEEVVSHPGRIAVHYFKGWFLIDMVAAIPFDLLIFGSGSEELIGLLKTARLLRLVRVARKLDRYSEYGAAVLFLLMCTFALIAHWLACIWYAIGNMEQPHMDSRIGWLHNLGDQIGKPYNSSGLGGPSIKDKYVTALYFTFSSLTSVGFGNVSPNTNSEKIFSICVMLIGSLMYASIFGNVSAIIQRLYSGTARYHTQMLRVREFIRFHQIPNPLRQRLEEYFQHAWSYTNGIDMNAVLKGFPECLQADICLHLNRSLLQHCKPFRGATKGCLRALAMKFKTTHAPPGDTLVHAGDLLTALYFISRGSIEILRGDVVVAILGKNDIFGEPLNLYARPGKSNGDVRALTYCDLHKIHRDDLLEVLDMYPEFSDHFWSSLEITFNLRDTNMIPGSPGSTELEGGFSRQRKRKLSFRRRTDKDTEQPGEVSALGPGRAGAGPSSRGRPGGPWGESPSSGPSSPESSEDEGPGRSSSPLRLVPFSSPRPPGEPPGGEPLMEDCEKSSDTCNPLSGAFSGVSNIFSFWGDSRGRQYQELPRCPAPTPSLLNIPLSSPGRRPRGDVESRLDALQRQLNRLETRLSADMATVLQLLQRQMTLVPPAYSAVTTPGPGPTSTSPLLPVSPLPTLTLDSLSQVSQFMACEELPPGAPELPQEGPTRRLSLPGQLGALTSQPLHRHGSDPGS

Compound | hERG current change (%, negative = inhibition) at 10uM [%]
Cc1ccc(S(=O)(=O)N/N=C\c2cn(CC(N)=O)c3ccccc23)cc1C | 5.21
CCCn1c(NC(=O)c2ccc(C)cc2)nc2ccccc21 | -22.8
COc1ccc(OCC(=O)NNC(=O)C2CCN(c3ncnc4sc(C)c(C)c34)CC2)cc1 | -52.5
O=C(CSc1nnc(-c2ccc(Br)cc2)o1)N1CCN(C(=O)c2ccco2)CC1 | -54.6
COc1ccc(/C=N/NC(=O)c2ccc(N(C)S(=O)(=O)c3ccccc3)cc2)c(OC)c1 | 6.66
N=c1c2c(-c3ccccc3)c(-c3ccccc3)n(Cc3ccccc3)c2ncn1CCO | -37.6
Cc1ccc(CNS(=O)(=O)c2ccc(F)c(F)c2)n1C | 15.3
CCCCN(C)CCN1C(=O)C2C(C(=O)Nc3cccc(OC)c3)C3C=CC2(O3)C1C(=O)NC1CCCCC1C (stereo not drawn) | -14.7
Cc1nc2cc(NC(=O)COc3ccccc3C#N)ccc2n1-c1ccccc1 | -4.85
CCc1ccc(NC(=S)N(Cc2cccnc2)Cc2ccco2)cc1 | -17.2
CCN(CC)CCn1c(NCc2cccc(OC)c2OC)nc2ccccc21 | -47
CCCCOc1ccc(NC(=O)CN2CCN(Cc3ccccc3)CC2)cc1 | -49.4
C/C=C/c1ccc(OCCOCCNCc2ccccc2)c(OC)c1.O=C(O)C(=O)O | -37
CC(C)[C@H](NC(N)=O)C(=O)NCCc1ccc(Cl)cc1Cl | -27
CCOC(=O)C(=O)N(Nc1ccccc1C)c1ccccc1C | -14.3
CC(=O)c1ccc(NC(=O)C2CCCN2S(=O)(=O)c2cccc3cccnc23)cc1 (stereo not drawn) | 7.11
Cc1cc(N2CCN(C(=O)c3ccco3)CC2)n2ncc(-c3ccccc3)c2n1 | -50.5
CC(=O)c1ccc(N2CCN(C(=O)c3ccco3)CC2)c(F)c1 | -25.2
C=CCn1c(SCC(=O)Nc2cc(C)on2)nc2sc3c(c2c1=O)CCCC3 | -4
O=C(CSc1nnc(CNC(=O)c2ccco2)o1)Nc1nc2ccccc2s1 | 16.1
Br.CC1CCCC(C)N1Cc1cn2ccccc2n1 (stereo not drawn) | 7.29
Cc1cc(C)c2c(-n3cccc3)c(C(=O)NNS(=O)(=O)c3ccc(Cl)cc3)sc2n1 | 0.175

Compound | hERG current change (%, negative = inhibition) at 10uM [%]
COc1cc(SC)ccc1C(=O)Nc1cccc(S(=O)(=O)NC2=NCCCCC2)c1 | 4.08
O=C1CCC(C(=O)N(CCO)Cc2ccccc2)CN1CC1CCCCC1 (stereo not drawn) | 11.7
O=C(OCC(=O)N1CCCC1=O)c1ncc(Cl)c(Cl)c1Cl | 0.304
Fc1cccc(NCCc2c[nH]c3ccccc23)n1 | 11.3
CCC(=O)N(CCC(Cc1ccccc1)c1ccco1)Cc1ccco1 (stereo not drawn) | -1.81
O=C(NCCc1c[nH]c2ccccc12)/C(=C/c1cccnc1)NC(=O)c1ccco1 | -64.7
C[C@]12CC[C@@H]3c4ccc(OS(=O)(=O)[O-])cc4CC[C@H]3[C@@H]1CCC2=O.[Na+] | 16.9
CCOC(=O)C1CCCN(c2c(N3CCN(c4ccccn4)CC3)c(=O)c2=O)C1 (stereo not drawn) | -55.5
Cc1ccc(C(=O)N/C(=C\c2ccco2)C(=O)N2CCOCC2)cc1C | 11
CN(Cc1nc(Cc2cccc(C(F)(F)F)c2)no1)C1CC(C)(C)NC(C)(C)C1 | -12.3
COc1ccc(Cl)cc1S(=O)(=O)N1CCCC(C(=O)N2CCOCC2)C1 (stereo not drawn) | -69.4
O=C(Nc1ccccc1Oc1ccccc1)C1CCCC1 | 6.32
COc1cccc(C(=O)NCCCNC(=O)c2cccc(OC)c2)c1 | 1.43
Cn1c(CCNC(=O)c2ccco2)nc2cc(NS(=O)(=O)c3ccc(Cl)cc3)ccc21 | -65.2
CN1CCCC(CC2c3ccccc3Sc3ccccc32)C1.Cl.O (stereo not drawn) | -52.9
O=C(c1cc(-c2ccccc2)nc2ccccc12)N1CCN(c2ccccc2O)CC1 | -10.9
CCOC(=O)c1cnc2ccccc2c1Nc1cccc(C(=O)O)c1.Cl | 15.3
O=C(NCc1ccco1)/C(=C\C=C\c1ccccc1)NC(=O)c1ccccc1Br | -70.5
CC1=C(C(=O)OC(C)(C)C)C(c2cccs2)NC(=O)N1 (stereo not drawn) | -0.0788
CCN1CCN(CCC(=O)Nc2ccc(F)c(F)c2)CC1 | -17.1
COc1ccc(OC)c(/C=N/N2CCN(c3ccc(Cl)cc3)CC2)c1 | 8.58
Cc1ccc(NS(=O)(=O)c2ccc3c(c2)c(=O)n(C)c(=O)n3C)cc1F | -15.5

Compound | hERG current change (%, negative = inhibition) at 10uM [%]
C=CCn1cc(CN2CCC(C(=O)Nc3cccc(-c4cccc(Cl)c4)c3)CC2)c(C)n1 | -71.5
Cc1nc2ccccn2c1C(=O)Nc1ccc(Cl)cc1 | 1.65
O=C1OC(CC(=O)N(Cc2nnc(-c3ccc(Cl)cc3)o2)C2CC2)c2ccccc21 (stereo not drawn) | -67.8
CC(C)(C)C(=O)Oc1cccc(Nc2ncnc3ccccc23)c1 | 9.76
Cc1cccc(-c2nc(CS(=O)CC(=O)NCC3CCCO3)c(C)o2)c1 (stereo not drawn) | -5.24
CCCCn1c(N)c(N(CCOC)C(=O)CSCc2ccc(C)cc2)c(=O)[nH]c1=O | 13.4
Cc1c(Cl)cccc1NC(=O)NN1CCN(C)CC1 | -0.937
Cn1c(CCN2CCCCCC2)nc2cc(NC(=O)Nc3ccccc3)ccc21 | -35.7
CC(=O)N/C(=C/c1ccccc1)C(=O)N1CCCCC1 | 10.3
CC(C)CNC(=S)NC1CC2CCCC(C1)N2Cc1cccs1 (stereo not drawn) | -34.8
COc1cc(C2/C(=C(\O)c3ccc4c(c3)CC(C)O4)C(=O)C(=O)N2c2nnc(C)s2)cc(OC)c1OC (stereo not drawn) | 9.14
O=C(NCc1ccco1)C1CCN(C(=O)c2ccc([N+](=O)[O-])cc2)CC1 | -53
Cc1cc(C)cc(NC(=S)N2CCN(S(=O)(=O)c3ccccc3)CC2)c1 | 0.86
Cc1cc(OC(C)C(=O)NNC(=O)Nc2ccc(F)cc2F)cc(C)c1Cl (stereo not drawn) | 22.3
COc1cc(/C=N/NC(=O)c2cc(-c3ccccc3)nc3ccccc23)ccc1O | 6.54
CS(=O)(=O)N(CC(=O)N1CCCCC1)c1cccc(F)c1 | 13
CCC(C)N1CC23C=CC(O2)C(C(=O)OCc2ccccc2)C3C1=O (stereo not drawn) | 5.54
CCOC(=O)c1cc2[nH]c3ccccc3c2[n+](-c2ccc([N+](=O)[O-])cc2)c1N.O=C([O-])C(F)(F)F | -58.4
COC(=O)[C@H](CCSC)NC(=O)Nc1ccc(OC)c(Cl)c1 | -6.64
N#Cc1c(SCC(=O)Nc2nc3ccc(Br)cc3s2)sc2c(O)cc(=O)[nH]c12 | 9.27
COc1ccc(NS(=O)(=O)c2cccc(C(=O)NCC3(N(C)C)CCCCC3)c2)cc1 | -40.6
Cc1ccc(S(=O)(=O)N(C)c2ccc(OCC(=O)Nc3nc(-c4ccccc4)cs3)cc2)cc1 | 14.3

Compound | hERG current change (%, negative = inhibition) at 10uM [%]
Cc1cc(Nc2ccc(Br)cc2)nc(-c2ccccc2O)n1 | 19.9
Cc1nc(-c2ccccc2)sc1C1(C)CC(c2ccc(C#N)cc2)=NO1 (stereo not drawn) | -3.07
COc1ccc(C(=O)OCC(=O)NCCN2C(=O)CSC2=O)cc1 | -1.03
COC(=O)c1cc(Br)c(=O)n(-c2nccs2)c1 | -5.98
COc1ccc(CN(C)C(=O)c2cccc(C(=O)N(C)Cc3ccc(OC)cc3)c2)cc1 | -65.6
Cc1nc(C)n(C(C)CNS(=O)(=O)c2ccc(Cl)cc2)n1 (stereo not drawn) | 13.9
CC1CCCC(C)N1C(=O)COC(=O)c1nn(C)c(=O)c2ccccc12 (stereo not drawn) | 1.93
O=C1CC(N2CCN(c3ccc(F)cc3)CC2)C(=O)N1c1ccc(F)cc1 (stereo not drawn) | 1.07
Cc1ccc(OCCC(=O)OCC(=O)c2c(N)n(CC(C)C)c(=O)n(C)c2=O)cc1 | -71.9
CN(Cc1cn(Cc2ccccc2)nc1-c1ccc2c(c1)OCO2)Cc1nccn1C | -32.7
O=C(c1cc([N+](=O)[O-])ccc1Cl)N1CCN(c2ccc([N+](=O)[O-])cc2)CC1 | -73.6
N/C(=N\O)c1ccccc1-n1cccc1 | 25.7
CCOC(=O)c1sc(NC(=O)CCN2CCN(C)CC2)c(C(=O)OCC)c1C | -79
Cc1c(CCOC(=O)c2cc([N+](=O)[O-])cc([N+](=O)[O-])c2)sc[n+]1CC(=O)c1ccccc1.[Cl-] | 5.96
O=C(COc1ccccc1)N1CCN(S(=O)(=O)c2cccs2)CC1 | -31
COc1cc(NC(=O)CSc2nc(=O)n(CCN3CCOCC3)c3c2CCC3)cc(OC)c1 | -41.9
O=C(NNC(=O)C1CC=CCC1C(=O)O)c1cccs1 (stereo not drawn) | 16.2
COC(=O)c1ccc(C2c3[nH]c4ccccc4c3C[C@H]3C(=O)N(C4CCN(Cc5ccccc5)CC4)CC(=O)N23)cc1 (stereo partly drawn) | -10
CCOCC(=O)Nc1ccc(S(=O)(=O)NCCc2ccccc2)cc1 | -22.9
O=C(CN1C(=O)NC2(CCc3ccccc32)C1=O)Nc1cc(C(F)(F)F)ccc1N1CCOCC1 (stereo not drawn) | -5.15
Cc1noc(C)c1S(=O)(=O)N1CCC(C(=O)c2ccccc2)CC1 | -43
